Compound activity as filed in PubChem BioAssay.
The list is not random: actives were taken first. Their share in the collection is about 11%.
NPR1 antag = blocks ANP-stimulated signaling of human Npr1 receptor. P16066. HEK293 hNpr1 GloSensor cGMP, ANP-stimulated luminescence. Potency, µM (doses to about 46.3 µM), actives largely listed as inhibitors. actives 1.6% (n = 76,000). AID 1347048; calls by dose curve; also: nearly all actives have a fitted effect of over 60% in size
Target sequence (P16066 whole entry, looked up): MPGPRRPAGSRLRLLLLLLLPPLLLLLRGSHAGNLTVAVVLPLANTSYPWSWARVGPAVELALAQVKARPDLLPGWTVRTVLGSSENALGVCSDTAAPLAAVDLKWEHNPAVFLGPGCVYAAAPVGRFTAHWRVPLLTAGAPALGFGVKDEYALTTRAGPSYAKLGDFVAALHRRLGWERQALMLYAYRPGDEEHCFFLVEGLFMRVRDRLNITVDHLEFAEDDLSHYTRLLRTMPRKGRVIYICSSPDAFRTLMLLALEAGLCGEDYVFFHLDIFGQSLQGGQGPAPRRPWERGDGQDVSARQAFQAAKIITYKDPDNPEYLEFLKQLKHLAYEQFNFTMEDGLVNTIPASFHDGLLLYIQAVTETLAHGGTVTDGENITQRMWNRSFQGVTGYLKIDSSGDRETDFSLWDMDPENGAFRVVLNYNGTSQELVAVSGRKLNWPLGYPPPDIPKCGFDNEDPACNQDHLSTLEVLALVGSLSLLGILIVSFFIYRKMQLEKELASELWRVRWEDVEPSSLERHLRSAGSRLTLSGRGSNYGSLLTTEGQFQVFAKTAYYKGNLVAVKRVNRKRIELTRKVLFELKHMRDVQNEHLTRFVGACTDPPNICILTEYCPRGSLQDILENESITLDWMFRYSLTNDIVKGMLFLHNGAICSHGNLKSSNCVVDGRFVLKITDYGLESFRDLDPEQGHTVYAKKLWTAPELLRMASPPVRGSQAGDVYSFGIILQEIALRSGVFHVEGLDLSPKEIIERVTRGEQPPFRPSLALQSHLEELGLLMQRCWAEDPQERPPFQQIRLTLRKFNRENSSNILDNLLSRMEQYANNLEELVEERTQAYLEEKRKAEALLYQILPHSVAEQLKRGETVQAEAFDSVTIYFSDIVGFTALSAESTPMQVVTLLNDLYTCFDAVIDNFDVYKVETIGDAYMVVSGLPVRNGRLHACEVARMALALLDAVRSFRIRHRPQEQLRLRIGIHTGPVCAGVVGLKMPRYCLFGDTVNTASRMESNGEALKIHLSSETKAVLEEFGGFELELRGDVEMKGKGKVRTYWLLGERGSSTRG
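HEK293 cells stably expressing human Npr1 and cGMP GloSensor pGS-40F, loaded 2 h with 2% GloSensor reagent, given compound 30 min at room temperature. Luminescence read before and 20 min after 0.1 nM hNppA.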
HEK cytotox = kills HEK 293 cells; HEK 293 viability, ATP luminescence (CellTiter-Glo), 48-72 h; Potency, µM (highest dose often 115 µM), usual class: inhibitors; actives 6.6% (n = 94,000); AID 1345083; also: nearly all actives have a fitted effect of over 60% in size
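HEK 293 cells seeded at 250 cells/well were exposed to compound for 48 or 72 hr at 37 degree Celsius. Viability taken as ATP content by CellTiter-Glo luminescence.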
Luciferase inh = Photinus pyralis luciferase inhibition; actives 2.5% (n = 76,000); P08659; purified P. pyralis luciferase, luminescence, biochemical; Potency, µM (series often up to 115 µM), usual class: inhibitors; also: nearly all actives have a fitted effect of over 65% in size
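Purified 10nM P. pyralis luciferase with 10uM D-luciferin and 10uM ATP in 50mM Tris acetate pH 7.5, 10mM Mg acetate, 0.01% Tween-20, 0.05% BSA. qHTS titration; luminescence read by CCD imager.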
3T3 cytotox = NIH 3T3 cell cytotoxicity. NIH 3T3 viability, CellTiter-Glo ATP luminescence, 48-72 h. Potency, µM (doses to about 96.7 µM), hits mostly inhibitors. actives 4.3% (n = 94,000); also: nearly all actives have a fitted effect of over 55% in size
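Mouse fibroblast NIH 3T3 cells, 400 per well, received compound via pintool and were incubated for 48 or 72 hr prior to CellTiter-Glo ATP luminescence measurement.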
Large screens that a line does not name were inactive. Unless noted, calls follow the shape of the dose curve; as a rule, active = well fitted curve in the direction sought with a large enough effect; inconclusive = small, poorly fitted or top-dose-only effect, or another doubt; inactive = no such curve, though single readings can be large; an effect the other way counts as inactive or inconclusive.

COc1cccc(CNC(=O)c2noc(-c3ccc(C)cc3)n2)c1	Luciferase inh 28µM
Cn1cc(C(=O)N2CCC3(CCN(C4CCOCC4)CC3)C(CO)C2)cn1 (stereo not given)	HEK cytotox inconclusive
O=C(NCc1cccnc1)c1ccc(-c2ccc(N3CCSCC3)nc2)cc1	NPR1 antag 11µM, HEK cytotox 10µM, Luciferase inh inconclusive, 3T3 cytotox 4.5µM
CC1(COc2cccnc2)COc2ccc(C(=O)NCc3cnccn3)cc2N1 (stereo not given)	HEK cytotox inconclusive
Cc1ccc(NC(=O)Cn2ccn3nc4c(c3c2=O)CCCCC4)cc1C	NPR1 antag inconclusive, HEK cytotox 40µM
O=C(NCCC1=CCCCC1)C1CCN(C(=O)c2ncn3c2COC(c2ccc(F)cc2)C3)CC1 (stereo not given)	Luciferase inh 22µM
O=C(c1cc(F)ccc1F)N1CCC(Cc2noc(C3CC3)n2)C1 (stereo not given)	none (no result: NPR1 antag, Luciferase inh)
CN1c2cc(C(=O)N3CCN(c4ccc(F)cc4)CC3)ccc2C(=O)N2CCCCC21 (stereo not given)	HEK cytotox inconclusive
CC(=O)N1CCN(C(=O)C2CCCCN2Cc2ccc(-c3ccsc3)cc2)CC1 (stereo not given)	none (no result: NPR1 antag, Luciferase inh)
CSc1ccc(CNC(=O)c2noc(-c3ccc(F)cc3)n2)cc1	Luciferase inh 28µM, 3T3 cytotox inconclusive
CC1(C)[C@H](Cc2cc(CCO)on2)C[C@@H]1NCc1ccncc1	HEK cytotox inconclusive, 3T3 cytotox inconclusive
C[S+](=O)([O-])c1ccc(-c2cc3c(ccn3Cc3ccncc3)c(N3CCOCC3)n2)cc1	3T3 cytotox 6.31µM
COc1ccc(CNC(=O)c2noc(-c3ccc4c(c3)OCO4)n2)cc1	HEK cytotox inconclusive, Luciferase inh 32µM, 3T3 cytotox inconclusive
Cn1ncc2c(C(=O)NC3CC3)cc(-c3ccccc3)nc21	3T3 cytotox inconclusive (no result: NPR1 antag, Luciferase inh)
Cn1c(CO[C@H]2CN(Cc3cnc4ccccc4c3)C[C@H]2F)nc2ccccc21	NPR1 antag inconclusive, HEK cytotox 79µM, 3T3 cytotox inconclusive
O=C(NCCc1ccccn1)C1CN(C2CCCC2)C(=O)N1 (stereo not given)	none (no result: NPR1 antag, Luciferase inh)
Cc1ccc(-c2ccc3nnc(CNC(=O)c4ccc(F)cc4)n3n2)cc1	HEK cytotox inconclusive
COCc1ccc2c(c1)c(OC(C)(C)C(=O)Nc1ccccn1)nn2Cc1cccc(OC)c1	HEK cytotox inconclusive, 3T3 cytotox inconclusive
N#Cc1ccc(C(=O)N2CCCC(n3cc(-c4nc(-c5ccccc5)no4)nn3)C2)cc1 (stereo not given)	NPR1 antag 11µM, HEK cytotox inconclusive, Luciferase inh inconclusive
COc1cccc(NC(=O)c2ccnc(-c3nnc4ccc(Nc5ccccc5)nn34)c2)c1	HEK cytotox 39.8µM, 3T3 cytotox 35.5µM
O=C(c1ccoc1)N1CCC(n2cc(-c3nc(-c4ccccc4)no3)nn2)CC1	HEK cytotox inconclusive, Luciferase inh inconclusive, 3T3 cytotox inconclusive
Cc1ccc(C(=O)N2CCC3(CC2)CCN(CCc2ccccc2)c2ccccc2O3)cc1	HEK cytotox inconclusive, 3T3 cytotox 40µM
O=[S+]([O-])(c1cccs1)N1CCC2(CC(c3cccnc3)=NO2)C1 (stereo not given)	none (no result: NPR1 antag, Luciferase inh)
O=C(c1ccc(F)cc1Cl)N1CCC(n2cc(-c3nc(-c4ccccc4)no3)nn2)CC1	NPR1 antag 18µM, HEK cytotox inconclusive, Luciferase inh inconclusive, 3T3 cytotox inconclusive
COc1cccc(CNC(=O)[C@@H]2C[C@@H](O)CN2C2CCN(C(=O)Cc3c(C)noc3C)CC2)c1	none (no result: NPR1 antag, Luciferase inh)
O=C(Nc1ncc(-c2cccc(F)c2)c2c1OCC2)c1ccncc1	3T3 cytotox inconclusive
O=C(NCCc1ccccc1)C1CCN(C(=O)c2ccc(-c3cccs3)cc2)CC1	none (no result: NPR1 antag, Luciferase inh)
CCc1nc2c(c(-c3ccc(O)cc3)n1)CCN(C(=O)Cc1ccc(OC)cc1)CC2	none (no result: NPR1 antag, Luciferase inh)
O=C(NC1CCN(c2ccc3nnc(-c4ccccc4)n3n2)C1)c1cccc(C(F)(F)F)c1 (stereo not given)	3T3 cytotox inconclusive (no result: NPR1 antag, Luciferase inh)
Cn1ncc2c(C(=O)Nc3ccccc3F)cc(-c3ccccc3C(F)(F)F)nc21	none (no result: NPR1 antag, Luciferase inh)
CS(=O)(=O)N1CCC(OC2CCN(C(=O)Nc3ccc4c(c3)OCCO4)CC2)CC1	Luciferase inh 35µM
O=C(NCc1ccc(F)cc1)c1ccnc(-c2nnc3ccc(Nc4ccccc4)nn23)c1	HEK cytotox inconclusive, 3T3 cytotox 25.1µM
COc1cccc(NC(=O)[C@@H]2C[C@@H](c3cccc(C(F)(F)F)c3)N(C)C2)c1	HEK cytotox 100µM, 3T3 cytotox 79.4µM
CC(C)CN1CCN(C(=O)CCC[C@H]2NC[C@@H]3C[C@H]2CN(Cc2ccccc2)C3)CC1	none
O=C(NCCc1ccc(F)cc1)C1CCCN(c2nc3ncccc3o2)C1 (stereo not given)	3T3 cytotox inconclusive
COCCCNC(=O)C1CCN(c2ccnc3ccnn23)CC1	none (no result: NPR1 antag, Luciferase inh)
Cc1cc(C)n(CC(=O)N2CCN3CCS(=O)(=O)N(C4CC4)C(=O)C3C2)n1 (stereo not given)	none (no result: NPR1 antag, Luciferase inh)
COc1ccc(CN[C@H]2C[C@@H](Cc3cc(CN(C)c4ccccc4)on3)C2(C)C)cc1	HEK cytotox 28.2µM, 3T3 cytotox inconclusive
Clc1ccc(-c2nnc([C@H]3CCN(Cc4c[nH]c5ccccc45)C3)o2)cc1	HEK cytotox inconclusive, 3T3 cytotox 112µM
CCN(CC)[C@H]1[C@@H]2OC[C@@H](O2)[C@@H](NCC2CCCCC2)[C@@H]1O	none
COc1cccc(CNC(=O)C2CCN(C(=O)c3ncn4c3COC(c3ccc(F)cc3)C4)CC2)c1 (stereo not given)	Luciferase inh inconclusive
CN(C)CCNC(=O)Cc1c[nH]c2ncc(-c3ccccc3)cc12	HEK cytotox 112µM, 3T3 cytotox inconclusive
Cn1ncc2c(C(=O)NCC3CC3)cc(-c3cccc(F)c3)nc21	3T3 cytotox inconclusive (no result: NPR1 antag, Luciferase inh)
CC1CCC2(CC1)NC(=O)N(CC(=O)Nc1cccc(C(F)(F)F)c1)C2=O (stereo not given)	HEK cytotox 25µM, 3T3 cytotox inconclusive
CC1(c2ccccc2)N(Cc2ncccn2)C(=O)OC12CCN(Cc1cccc(OC(F)(F)F)c1)CC2 (stereo not given)	HEK cytotox 50µM, 3T3 cytotox 40µM
CC(=O)c1cccc(NC(=O)CN2C(=O)NC3(CCC(C(C)(C)C)CC3)C2=O)c1 (stereo not given)	HEK cytotox inconclusive, 3T3 cytotox 40µM
Cc1ccc(CNC(=O)C2CCN(C(=O)c3ncn4c3COC(c3ccccc3)C4)CC2)cc1 (stereo not given)	Luciferase inh 16µM
Cn1c([C@H]2CCN(Cc3cnc4ccccc4c3)C2)nc2ccccc21	HEK cytotox 71µM, 3T3 cytotox inconclusive
Cc1ccc(C(=O)NC2CCN(c3nccc(Nc4ccccc4F)n3)CC2)cc1	HEK cytotox 22µM, 3T3 cytotox inconclusive (no result: NPR1 antag, Luciferase inh)
CC(=O)Nc1ccc(CNC[C@H]2COCc3nc4c(C)cccc4n32)cc1	NPR1 antag inconclusive, HEK cytotox inconclusive
O=c1[nH]c(N2CCOCC2)nc2c1CCN(Cc1ccc(Br)cc1)CC2	none
COc1cccc(CN2CCCCCNC(=O)CC2c2ccccc2)c1OC (stereo not given)	HEK cytotox inconclusive, 3T3 cytotox inconclusive
CN(c1ccccc1)c1ccc2nnc(-c3cc(C(=O)NCc4ccncc4)ccn3)n2n1	HEK cytotox 70.8µM, 3T3 cytotox inconclusive
Cc1ccc(Cl)cc1NC(=O)Nc1cccc(-c2ccc(N3CCOCC3)nn2)c1	HEK cytotox inconclusive, Luciferase inh 1µM
